Screening results: PubChem BioAssay, National Center for Advancing Translational Sciences (NCATS)
KB-V1 cytotox = qHTS assay for MDR1-selective chemotherapeutics: Primary screen using the drug-selected MDR subline cells KB-V1; AID 1347076, 2019; KB-V1 MDR cells viability, CellTiter-Glo, 72 h; Potency, µM (titrated, usually from 46.1 µM), actives largely listed as cytotoxic; 400,000 tested, 3.4% active; further: nearly all actives have a fitted effect of over 60% in size
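Compound-treated KB-V1 multidrug-resistant cells, 72 h, 37 degrees C; viability by CellTiter-Glo. Fitted qHTS curves give the values.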
TDP1 cell noCPT = qHTS for Inhibitors of human tyrosyl-DNA phosphodiesterase 1 (TDP1): qHTS in cells in absence of CPT; Potency, µM (doses to about 46.2 µM), for inactives: at the highest dose activity change, negative = growth inhibition, most hits filed as inhibitors; DT40 Tdp1-/- hTDP1 cells, no CPT, ATP luminescence, 48 h; 420,000 tested, 15% active; further: nearly all actives have a fitted effect of over 55% in size
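Chicken DT40 Tdp1-/- cells complemented with human TDP1, screened without camptothecin (DMSO vehicle only), 400 cells/well. Compounds pin-transferred, cells incubated at 37 °C for at least 48 hr. Growth read as ATP-dependent luminescence (CellTiter-Glo, 30 min at RT).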
HT1080 IDH1KD tx = qHTS for induction of synthetic lethality in tumor cells producing 2HG: qHTS for the HT-1080-IDH1KD cell line; Potency, µM (doses to about 46.1 µM), without a hit: at the highest dose activity, negative = toxicity, usual class: cytotoxic; 360,000 tested, 2% active; HT-1080 IDH1 knockdown viability, ATP luminescence, 48 h; AID 686971, 2013;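 further: 0% = DMSO wells and -100% = cell-free medium wells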
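Assay cells: HT-1080 with IDH1 knockdown, 750 per well, RPMI/5% FBS. Exposure: 48 h at 37 °C following 2 h pre-incubation. Read: CellTiter-Glo luminescence; fitted concentration-response, curve class assigned.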
KB-3-1 tox = qHTS assay for MDR1-selective chemotherapeutics: Primary screen using the parental adenocarcinoma cell KB-3-1; KB-3-1 viability, CellTiter-Glo ATP luminescence, 72 h; Potency, µM (series often up to 46.1 µM), most hits filed as cytotoxic; 400,000 tested, 1.4% active; AID 1347075, 2019; further: nearly all actives have a fitted effect of over 60% in size
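Viability of parental KB-3-1 cells, measured by CellTiter-Glo luminescence, followed a 72 h incubation at 37 °C with pinned compounds in phenol-red-free DMEM containing 10% FBS.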
HT1080-NT tox = qHTS for induction of synthetic lethality in tumor cells producing 2HG: qHTS for the HT-1080-NT fibrosarcoma cell line; HT-1080-NT fibrosarcoma viability, CellTiter-Glo ATP luminescence, 48 h; Potency, µM (top dose mostly 46.1 µM), for inactives: top-dose activity, negative = less viability, most hits filed as cytotoxic; 360,000 tested, 1.6% active;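 further: NT is the 2HG producing partner of a matched IDH1 knockdown line; 0% = DMSO-treated cells and -100% = media-only wells without cells; nearly all actives have a fitted effect of over 55% in size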
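Toxicity toward the 2HG-producing NT line was scored as %Activity, normalised to DMSO and no-cell wells, from CellTiter-Glo luminescence after 48 hours' treatment.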
DT40 TDP1 CPT = qHTS for Inhibitors of human tyrosyl-DNA phosphodiesterase 1 (TDP1): qHTS in cells in presence of CPT; chicken DT40 Tdp1-/-;hTDP1 cells + 20 nM CPT, ATP luminescence, 48 h; Potency, µM (highest dose often 46.2 µM), for inactives: at the top dose activity change, negative = growth inhibition, usual class: inhibitors; 420,000 tested, 12% active; further: nearly all actives have a fitted effect of over 55% in size
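Chicken DT40 Tdp1-/- cells stably complemented with human TDP1 were seeded at 400 cells/well in medium containing 20 nM camptothecin, exposed to pin-transferred compounds, and grown at 37 °C for at least 48 hr. Viability was read as ATP luminescence.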
The depositor's hits bear a star. Most compounds without a hit are left out; they make up all but 19% or so of the library. The call rests on the fitted dose curve; in most records, active means well fitted curve in the direction sought with a large enough effect; inconclusive means small, poorly fitted or top-dose-only effect, or another doubt; inactive means no such curve, though single readings can be large; an effect the other way counts as inactive or inconclusive. Unless noted, on the % scale 0 is the no-effect control and ±100 the full control effect; potency means the concentration at half of the fitted maximal effect.

`O=C(C=Cc1cccs1)c1cccs1` gave KB-V1 cytotox inactive, TDP1 cell noCPT 26µM*, HT1080 IDH1KD tx -3%, KB-3-1 tox inactive, HT1080-NT tox -8% and DT40 TDP1 CPT inconclusive.
Cc1ccc(NC(=O)CSc2nnc(C)n3c2cc2sccc23)c(C)c1 was read as TDP1 cell noCPT -17% and DT40 TDP1 CPT -21%.
Screening O=C(c1ccc(CSc2nc3ccncc3[nH]2)cc1)N1CCCCCC1 returned KB-V1 cytotox inactive, TDP1 cell noCPT inconclusive, HT1080 IDH1KD tx inconclusive, KB-3-1 tox inconclusive, HT1080-NT tox inconclusive and DT40 TDP1 CPT inconclusive.
Screening CC(C)(C)c1ccc(NC(=O)Nc2ccc(F)cc2)cc1 returned KB-V1 cytotox inactive, TDP1 cell noCPT 6.5µM*, HT1080 IDH1KD tx -20%, KB-3-1 tox inconclusive, HT1080-NT tox -12% and DT40 TDP1 CPT 5.2µM*.
Screening Cc1cccc(C)c1NC(=O)CN1C(=O)S/C(=C\c2cccn2C)C1=O returned KB-V1 cytotox inactive, TDP1 cell noCPT -21%, HT1080 IDH1KD tx 7%, KB-3-1 tox inactive, HT1080-NT tox 9% and DT40 TDP1 CPT -24%.
`CCN(CC)S(=O)(=O)c1ccc2oc(Nc3ccc(OC)cc3OC)nc2c1` gave KB-V1 cytotox inconclusive, TDP1 cell noCPT 18µM*, HT1080 IDH1KD tx inconclusive, KB-3-1 tox inactive, HT1080-NT tox inconclusive and DT40 TDP1 CPT inconclusive.
Screening COCCNC(=S)N(CCO)Cc1cc2cc3c(cc2[nH]c1=O)OCCO3 returned KB-V1 cytotox inconclusive, TDP1 cell noCPT -5%, HT1080 IDH1KD tx 7%, KB-3-1 tox inactive, HT1080-NT tox 10% and DT40 TDP1 CPT -3%.
`COc1cc2cc(C(=O)NCCc3c[nH]c4ccccc34)c(N)nc2cc1OC` gave KB-V1 cytotox inactive, TDP1 cell noCPT 16µM*, HT1080 IDH1KD tx inconclusive, KB-3-1 tox inactive, HT1080-NT tox inconclusive and DT40 TDP1 CPT inconclusive.
`COc1ccc(-c2c(C)nn3c(N4CCCCCC4)cc(C)nc23)cc1OC` gave KB-V1 cytotox inconclusive, TDP1 cell noCPT 26µM*, HT1080 IDH1KD tx inconclusive, KB-3-1 tox 18µM*, HT1080-NT tox inconclusive and DT40 TDP1 CPT 23µM*.
COc1ccc(NC(=O)c2cccc3c2C(=O)N(C2CCCCC2)C3)cc1 was read as KB-V1 cytotox inactive, TDP1 cell noCPT 18µM*, HT1080 IDH1KD tx 10%, KB-3-1 tox inactive, HT1080-NT tox 13% and DT40 TDP1 CPT 18µM*.
Screening c1ccc(N=NC2=NN(c3ccccc3)CS2)cc1 returned KB-V1 cytotox inactive, TDP1 cell noCPT 5.8µM*, HT1080 IDH1KD tx 5%, KB-3-1 tox inactive, HT1080-NT tox -5% and DT40 TDP1 CPT inconclusive.
`CC(=O)c1ccc(NC(=O)CN2C(=O)c3cccnc3Sc3ccccc32)cc1` gave KB-V1 cytotox inactive, TDP1 cell noCPT inconclusive, KB-3-1 tox inactive and DT40 TDP1 CPT inconclusive.
For CCC(C)NC(=O)c1ccc2c(c1)N(Cc1ccccc1)C(=O)CS2 (centres undefined) the results were KB-V1 cytotox inactive, TDP1 cell noCPT inconclusive, HT1080 IDH1KD tx -4%, KB-3-1 tox inactive, HT1080-NT tox -4% and DT40 TDP1 CPT inconclusive.
COC(=O)c1c(C)oc2c1cc(NS(=O)(=O)c1c(C)cc(C)cc1C)c1ccccc12 was read as KB-V1 cytotox inactive, TDP1 cell noCPT 21µM*, KB-3-1 tox inconclusive and DT40 TDP1 CPT 12µM*.
For CC1=C(C(N)=O)C(c2ccccc2)n2nc(-c3ccncc3)nc2N1 (centres undefined) the results were KB-V1 cytotox inactive, TDP1 cell noCPT -6%, HT1080 IDH1KD tx -1%, KB-3-1 tox inactive, HT1080-NT tox -3% and DT40 TDP1 CPT -6%.
For C/C(=N\NC(=O)c1ccc(Cl)c(S(=O)(=O)Nc2ccccc2Cl)c1)c1ccncc1 the results were KB-V1 cytotox 23µM*, TDP1 cell noCPT inconclusive, HT1080 IDH1KD tx 0%, KB-3-1 tox inactive, HT1080-NT tox 2% and DT40 TDP1 CPT inconclusive.
Screening CCCCNC(=O)C(NC(=O)c1cccs1)C(=O)c1ccccc1 (centres undefined) returned KB-V1 cytotox inconclusive, TDP1 cell noCPT 1%, HT1080 IDH1KD tx 20%, KB-3-1 tox inactive, HT1080-NT tox 12% and DT40 TDP1 CPT -2%.
`Cc1oc2ncn(CC(C)C)c(=O)c2c1C(=O)NCCCN1CCCCC1` gave KB-V1 cytotox inactive, TDP1 cell noCPT -1%, KB-3-1 tox inactive and DT40 TDP1 CPT -1%.
`COc1ccc(-c2c[n+]3c(n2-c2c(C)n(C)n(-c4ccccc4)c2=O)CCCCC3)cc1` gave KB-V1 cytotox inconclusive, TDP1 cell noCPT inconclusive, HT1080 IDH1KD tx 28%, KB-3-1 tox inactive, HT1080-NT tox 7% and DT40 TDP1 CPT -14%.
Screening COc1ccc(S(=O)(=O)N(C)CC(=O)NC2CCCC2)cc1OC returned TDP1 cell noCPT -1%, HT1080 IDH1KD tx 4%, HT1080-NT tox 1% and DT40 TDP1 CPT 1%.
`CCCSc1nc(=S)n(Cc2ccccc2)c(C)c1C(C)=O` gave KB-V1 cytotox inactive, TDP1 cell noCPT 23µM*, HT1080 IDH1KD tx -9%, KB-3-1 tox inactive, HT1080-NT tox -8% and DT40 TDP1 CPT -20%.
Screening COc1ccc(N2CCN(CC(=O)c3ccc(O)c(C)c3O)CC2)cc1 returned KB-V1 cytotox inactive, TDP1 cell noCPT 21µM*, HT1080 IDH1KD tx -1%, KB-3-1 tox inactive, HT1080-NT tox -2% and DT40 TDP1 CPT inconclusive.
Screening Cc1ccc(Nc2nc(NCc3ccco3)c3ccccc3n2)cc1 returned KB-V1 cytotox inconclusive, TDP1 cell noCPT 2.6µM*, HT1080 IDH1KD tx 23µM*, KB-3-1 tox inconclusive, HT1080-NT tox inconclusive and DT40 TDP1 CPT 2.6µM*.
